Measurements published in PubChem BioAssay AID1159580 (chemical genetic matrix, 2015).
The campaign covered roughly 5,500 compounds. About 2,000 (36%) were called active. Inconclusive results (about 18%) are left out. No stated cut-off is given here; in the data, active means normalized growth mostly below about 0.91 (no sharp cut-off); inconclusive means no clear call, values can overlap the other calls; inactive means mostly above about 0.92. This is one part of the list.

Experiment: chemical genetic growth profiling, strain panel (AID 1159580);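 further: tested at 20 µM; growth read once vehicle control cultures reached saturation at 30 °C; 1 = growth at the plate median or of vehicle wells; lower values mean less growth of the strain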
Conditions: growth OD

Measured: normalized growth

OC(CCN1CCCCC1)(c1ccccc1)c1ccccc1
inactive: S. cerevisiae deletion strains, locus YJR075W, strain HOC1, active compounds read low 1 | S. cerevisiae deletion strains, locus YKL009W, strain mrt4, active compounds read low 1.03 | S. cerevisiae deletion strains, locus YKL068W, active compounds read low 1.01 | S. cerevisiae deletion strains, locus YKL085W, strain MDH1 (second series), active compounds read low 1.07 | S. cerevisiae deletion strains, locus YKL085W, strain MDH1, active compounds read low 1.07 | S. cerevisiae deletion strains, locus YKL160W, strain elf1, active compounds read low 1.03 | S. cerevisiae deletion strains, locus YKL190W, strain CNB1, active compounds read low 1.01 | S. cerevisiae deletion strains, locus YKR001C, strain vps1, active compounds read low 1.01 | S. cerevisiae deletion strains, locus YKR026C, strain gcn3, active compounds read low 0.993 | S. cerevisiae deletion strains, locus YKR091W, strain srl3, active compounds read low 0.993 | S. cerevisiae deletion strains, locus YLL001W, strain dnm1, active compounds read low 1.01 | S. cerevisiae deletion strains, locus YLL026W, active compounds read low 0.983 | S. cerevisiae deletion strains, locus YLL041C, strain sdh2, active compounds read low 0.994 | S. cerevisiae deletion strains, locus YLR027C, strain aat2, active compounds read low 1 | S. cerevisiae deletion strains, locus YLR039C, strain RIC1, active compounds read low 1.08 | S. cerevisiae deletion strains, locus YLR058C, strain SHM2, active compounds read low 1.01 | S. cerevisiae deletion strains, locus YLR102C, strain apc9, active compounds read low 1.01 | S. cerevisiae deletion strains, locus YLR113W, strain HOG1, active compounds read low 1.05 | S. cerevisiae deletion strains, locus YLR221C, strain rsa3, active compounds read low 0.966 | S. cerevisiae deletion strains, locus YLR258W, strain gsy2, active compounds read low 0.965 | S. cerevisiae deletion strains, locus YLR262C, strain YPT6 (second series), active compounds read low 1.02 | S. cerevisiae deletion strains, locus YLR262C, strain YPT6, active compounds read low 1.1 | S. cerevisiae deletion strains, locus YLR268W, strain sec22, active compounds read low 1.02 | S. cerevisiae deletion strains, locus YLR320W, strain mms22, active compounds read low 0.999 | S. cerevisiae deletion strains, locus YLR330W, strain CHS5, active compounds read low 1.01 | S. cerevisiae deletion strains, locus YLR342W, strain FKS1 (second series), active compounds read low 1.02 | S. cerevisiae deletion strains, locus YLR342W, strain FKS1, active compounds read low 0.993 | S. cerevisiae deletion strains, locus YLR357W, strain rsc2, active compounds read low 0.997 | S. cerevisiae deletion strains, locus YLR370C, strain arc18, active compounds read low 0.974 | S. cerevisiae deletion strains, locus YLR371W, strain rom2, active compounds read low 1.01 | S. cerevisiae deletion strains, locus YLR384C, strain iki3, active compounds read low 0.983 | S. cerevisiae deletion strains, locus YLR418C, strain cdc73, active compounds read low 1.01 | S. cerevisiae deletion strains, locus YML016C, strain PPZ1, active compounds read low 1 | S. cerevisiae deletion strains, locus YML032C, strain rad52, active compounds read low 1.01 | S. cerevisiae deletion strains, locus YML120C, strain ndi1, active compounds read low 0.978 | S. cerevisiae deletion strains, locus YML124C, strain tub3, active compounds read low 1 | S. cerevisiae deletion strains, locus YMR058W, strain fet3, active compounds read low 0.996 | S. cerevisiae deletion strains, locus YMR078C, strain ctf18, active compounds read low 1.01 | S. cerevisiae deletion strains, locus YMR125W, strain sto1, active compounds read low 1.01 | S. cerevisiae deletion strains, locus YMR129W, active compounds read low 0.99 | S. cerevisiae deletion strains, locus YMR205C, strain PFK2, active compounds read low 1.01 | S. cerevisiae deletion strains, locus YMR223W, strain ubp8, active compounds read low 1.01 | S. cerevisiae deletion strains, locus YMR231W, strain pep5, active compounds read low 0.995 | S. cerevisiae deletion strains, locus YMR307W, strain GAS1, active compounds read low 1.08 | S. cerevisiae deletion strains, locus YNL067W, strain RPL9B, active compounds read low 1.02 | S. cerevisiae deletion strains, locus YNL071W, strain lat1, active compounds read low 0.993 | S. cerevisiae deletion strains, locus YNL153C, strain GIM3, active compounds read low 0.998 | S. cerevisiae deletion strains, locus YNL183C, strain NPR1, active compounds read low 0.971 | S. cerevisiae deletion strains, locus YNL209W, strain ssb2, active compounds read low 0.987 | S. cerevisiae deletion strains, locus YNL233W, strain BNI4, active compounds read low 1.01 | S. cerevisiae deletion strains, locus YNL248C, strain rpa49, active compounds read low 1.06 | S. cerevisiae deletion strains, locus YNL250W, strain rad50, active compounds read low 1 | S. cerevisiae deletion strains, locus YNL271C, strain bni1, active compounds read low 1.02 | S. cerevisiae deletion strains, locus YNL298W, strain CLA4, active compounds read low 1.02 | S. cerevisiae deletion strains, locus YNL307C, strain MCK1, active compounds read low 1.02 | S. cerevisiae deletion strains, locus YNL322C, strain KRE1 (second series), active compounds read low 0.987 | S. cerevisiae deletion strains, locus YNL322C, strain KRE1, active compounds read low 1.01 | S. cerevisiae deletion strains, locus YNR049C, strain mso1, active compounds read low 0.997 | S. cerevisiae deletion strains, locus YNR052C, strain pop2, active compounds read low 1.02 | S. cerevisiae deletion strains, locus YOL006C, strain TOP1, active compounds read low 0.958 | S. cerevisiae deletion strains, locus YOL012C, strain htz1 0.814 | S. cerevisiae deletion strains, locus YOL147C, strain pex11, active compounds read low 1 | S. cerevisiae deletion strains, locus YOR001W, strain rrp6, active compounds read low 0.992 | S. cerevisiae deletion strains, locus YOR061W, strain CKA2, active compounds read low 1 | S. cerevisiae deletion strains, locus YOR069W, strain VPS5, active compounds read low 1 | S. cerevisiae deletion strains, locus YOR070C, strain gyp1, active compounds read low 0.989 | S. cerevisiae deletion strains, locus YOR080W, strain dia2, active compounds read low 0.984 | S. cerevisiae deletion strains, locus YOR083W, strain WHI5, active compounds read low 1.03 | S. cerevisiae deletion strains, locus YOR106W, strain vam3, active compounds read low 1.01 | S. cerevisiae deletion strains, locus YOR136W, strain idh2, active compounds read low 1.01 | S. cerevisiae deletion strains, locus YOR144C, strain elg1, active compounds read low 1 | S. cerevisiae deletion strains, locus YOR184W, strain ser1, active compounds read low 1.02 | S. cerevisiae deletion strains, locus YOR231W, strain MKK1, active compounds read low 1.07 | S. cerevisiae deletion strains, locus YOR265W, strain rbl2, active compounds read low 0.989 | S. cerevisiae deletion strains, locus YOR270C, strain vph1, active compounds read low 0.955 | S. cerevisiae deletion strains, locus YOR290C, strain snf2, active compounds read low 1 | S. cerevisiae deletion strains, locus YOR316C, strain cot1, active compounds read low 1.02 | S. cerevisiae deletion strains, locus YPL051W, strain arl3, active compounds read low 1.06 | S. cerevisiae deletion strains, locus YPL055C, strain LGE1, active compounds read low 1.02 | S. cerevisiae deletion strains, locus YPL078C, strain atp4, active compounds read low 1.03 | S. cerevisiae deletion strains, locus YPL106C, strain sse1, active compounds read low 0.966 | S. cerevisiae deletion strains, locus YPL240C, strain hsp82, active compounds read low 0.984 | S. cerevisiae deletion strains, locus YPL241C, strain CIN2, active compounds read low 1 | S. cerevisiae deletion strains, locus YPL256C, strain CLN2, active compounds read low 1.04 | S. cerevisiae deletion strains, locus YPR119W, strain clb2, active compounds read low 1.01 | S. cerevisiae deletion strains, locus YPR141C, strain kar3, active compounds read low 1.01 | S. cerevisiae deletion strains, locus YPR163C, strain tif3, active compounds read low 1.02 | S. cerevisiae deletion strains, locus YPR167C, strain met16, active compounds read low 1.02 | S. cerevisiae deletion strains, strain wtn01, active compounds read low 1.01 | S. cerevisiae strains, strain wild type, active compounds read low 1.01
